{
  "source": "PubChem BioAssay",
  "note": "Values without a mark were called inactive. No rule for the calls is given here.",
  "data": [
    {"target": "Pantothenate synthetase (Mycobacterium tuberculosis (strain ATCC 25618 / H37Rv)) (UniProt P9WIL5)", "sequence (P9WIL5 whole entry, looked up)": "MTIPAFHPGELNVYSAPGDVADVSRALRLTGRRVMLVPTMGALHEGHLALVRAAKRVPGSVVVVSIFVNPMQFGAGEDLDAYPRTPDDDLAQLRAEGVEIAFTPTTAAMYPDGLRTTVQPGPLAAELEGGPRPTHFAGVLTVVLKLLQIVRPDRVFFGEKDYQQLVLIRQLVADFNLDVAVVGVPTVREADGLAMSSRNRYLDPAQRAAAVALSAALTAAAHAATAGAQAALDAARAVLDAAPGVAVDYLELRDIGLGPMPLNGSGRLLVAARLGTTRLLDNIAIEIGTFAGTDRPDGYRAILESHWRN", "test": "Coupled enzyme confirmation of inhibitors against recombinant Mtb PanC (AID 375);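 also: 0% = full reaction with vehicle and 100% = no enzyme background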", "settings": "coupled enzyme assay; at 10 µM, stronger effect = higher value", "units": {"inhibition": "%"}, "values": [
      {"smiles": "c1ccc(OCCCn2nnc(-c3ccncc3)n2)cc1", "inhibition": 3},
      {"smiles": "CCOC(=O)C1CCN(C(=O)CSc2n[nH]c(=O)[nH]c2=O)CC1", "inhibition": 0},
      {"smiles": "CC(C)N(C(=O)CSc1nnc(NC(=O)C2CCC2)s1)C(C)C", "inhibition": 0},
      {"smiles": "FC(F)(F)c1ccc(Sc2nnc(-c3cccs3)n2CC2CCCO2)nc1", "note": "(configuration not stated)", "inhibition": 0},
      {"smiles": "COc1ccc(CC(=O)Nc2ccc(-c3nnc(-c4ccc(C)cc4)o3)cc2)cc1", "inhibition": 4},
      {"smiles": "Cn1c(-c2cc(Br)ccc2O)n[nH]c1=S", "inhibition": 2},
      {"smiles": "O=C(CN1CCN(c2ccc(F)cc2)CC1)OCc1ccccc1", "inhibition": 3},
      {"smiles": "COC(=O)Cn1cnc2sc(C)c(S(=O)(=O)N3CCC(C)CC3)c2c1=O", "inhibition": 4},
      {"smiles": "O=C(NC1CCCCC1)c1nc2c(nnn2Cc2ccccc2Cl)c(=O)[nH]1", "inhibition": 0},
      {"smiles": "Cc1ccc(F)cc1NC(=O)Cc1nn(C)c(=O)c2ccccc12", "inhibition": 1},
      {"smiles": "COc1ccc(S(=O)(=O)NCc2ccc3c(c2)OCO3)cc1C(=O)O", "inhibition": 5},
      {"smiles": "CC(C)OC(=O)CSc1nnc(Cc2ccccc2)n1Cc1ccco1", "inhibition": 8},
      {"smiles": "O=S(=O)(c1ccc(N2CCN(c3ccc(F)cc3)CC2)cc1)N1CCCC1", "inhibition": 0},
      {"smiles": "Cc1cc(-c2ccccc2)nc2cc(C(=O)NCCCn3ccnc3)nn12", "inhibition": 7},
      {"smiles": "Cn1c(=O)c2c(nc(Oc3ccc4c(c3)OCO4)n2Cc2ccc(F)cc2)n(C)c1=O", "inhibition": 0},
      {"smiles": "O=C(O)CC1Sc2nc3ccccc3n2C1=O", "note": "(configuration not stated)", "inhibition": 0},
      {"smiles": "O=C(NCC1CCCO1)C1CCCN(Cc2cnn(-c3ccccc3)c2-n2cccc2)C1", "note": "(configuration not stated)", "inhibition": 0}
    ]}
  ]
}
